IRF reporter data for 40 compounds are collected here from the supplement of paper PMC10646978.

± gives the standard deviation.

One assay has as its system RAW-Dual (murine macrophage reporter line). Briefly: IRF reporter (Lucia luciferase) activity fold change vs agonist alone; higher = enhanced IRF activity. As to conditions: modulator concentration 10 µM; agonist: 3'3'-cGAMP 10 ug/mL. Summed up:
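In 384-well plates holding 50 000 RAW-Dual murine macrophage reporter cells per well, compound at 10 μM final was pre-incubated for 1 hour at 37 °C, after which a PRR agonist was added overnight. Supernatant SEAP read with QUANTI-Blue at 620 nm absorbance reported NF-κB, and Lucia luciferase read with QUANTI-Luc luminescence reported IRF. Fold change values come from dividing each reporter signal by the mean of agonist-only control wells on the same plate, averaged over replicate plates with propagated errors.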
For the compound `CCCCSc1nnc2c(n1)OC(c1cccc(O)c1)Nc1ccc(Br)cc1-2` (stereo not drawn), the IRF reporter amounted to 0.644 ± 0.031.
As to `Cl.Cl.Cn1cc(CNCC2CCN(c3ncc(C(=O)NO)cn3)CC2)c2ccccc21`, the IRF reporter was found to be 0.067 ± 0.0071.
With `O=C(NCCCCNC(=O)c1cncc(Br)c1)c1cncc(Br)c1`, the IRF reporter worked out at 0.946 ± 0.038.
As to `COC(=O)C1=CN(CC2CCCO2)C=C(C(=O)OC)C1c1cccc(F)c1` (stereo not drawn), the IRF reporter was 0.868 ± 0.026.
For `COc1ccc(OC)c2sc(NC(=O)C(C)C)nc12`, the IRF reporter stood at 0.837 ± 0.06.
Still for that read-out and setting: with `CCOC(=O)CC(C(=O)OCC)P(=O)(c1ccccc1)c1ccccc1` (stereo not drawn) the figure was 0.993 ± 0.061.
`CC1CC(=O)C2=C(C1)OC(N)=C(C#N)C2c1ccc(Cl)cc1` (stereo not drawn): the IRF reporter stood at 0.721 ± 0.03.
Turning to `CC(=O)OC(OC(C)=O)c1ccc([N+](=O)[O-])cc1`, the IRF reporter worked out at 1 ± 0.17.

Still in this assay, the particulars now being: modulator concentration 10 µM; agonist: LPS 0.1 ug/mL.
For `CCCOc1ccc(C=CC(=O)Nc2ccc(S(=O)(=O)Nc3ncccn3)cc2)cc1OC`, the IRF reporter was determined as 1.27 ± 0.18.
On the same count and under the same terms, with `CN(C)C1C(O)=C(C(N)=O)C(=O)C2(O)C(O)=C3C(=O)c4c(O)cccc4C(C)(O)C3CC12.Cl` (stereo not drawn) the figure was 0.937 ± 0.1; with `O=c1oc2cc(O)ccc2c2ccccc12`, 1.06 ± 0.097; with `CC(C)Oc1cccc(C(=O)NC(=S)N2CCN(c3ccc([N+](=O)[O-])cc3)CC2)c1`, 1.19 ± 0.089.
On the same count and under the same terms, with `O=c1[nH]nc(Br)c(=O)[nH]1` the figure was 1.03 ± 0.057; with `NC(CO)(CO)CO.O=C(c1ccccc1)c1ccc2n1CCC2C(=O)O` (stereo not drawn), 1.07 ± 0.2; with `O=C(NCCN1CCN(c2ccc(F)cc2)CC1)c1ccno1`, 0.968 ± 0.072.
Regarding `N[C@H](Cc1ccccc1)C(=O)O`, the IRF reporter is 0.988 ± 0.049.
Regarding `O=c1[nH]c(NN=Cc2c3ccccc3cc3ccccc23)nc2ccccc12`, the IRF reporter was found to be 1.82 ± 0.16.
Regarding `Clc1ccc(Nc2nc3nonc3nc2NC2C3CC4CC(C3)CC2C4)cc1` (stereo not drawn), the IRF reporter stood at 1.32 ± 0.17.
As for `CCN(CC)CCOC(=O)C(c1ccccc1)C1CCCCC1.Cl` (stereo not drawn), the IRF reporter came out at 1.31 ± 0.13.
As for `CCOC(C#CCN(CC)CC)(c1ccccc1)c1ccccc1.Cl`, the IRF reporter was 0.813 ± 0.054.
For `CCC(=O)c1c(O)cc(O)cc1O`, the IRF reporter amounted to 0.946 ± 0.081.
On the same count and under the same terms, with `C[C@@H]1CCN(C(=O)CC#N)C[C@@H]1N(C)c1ncnc2[nH]ccc12.O=C(O)CC(O)(CC(=O)O)C(=O)O` the figure was 0.366 ± 0.056; with `Nc1ccc(O)c(C(=O)O)c1`, 0.923 ± 0.084; with `COc1cc(C2CC3CC2C(C)C3(C)C)ccc1O` (stereo not drawn), 1.01 ± 0.14.
In the case of `CCOc1ccc2nc(SC(c3ccccc3)c3ccccc3)sc2c1`, the IRF reporter came out at 1.2 ± 0.18.
In the case of `COc1c(C)cnc(Cn2cccc(-c3nc(C)no3)c2=O)c1C`, the IRF reporter came to 0.995 ± 0.18.
As to `COc1ccc(C=C(NC(=O)c2ccccc2)C(=O)NCCC(=O)OCc2ccccc2)cc1`, the IRF reporter turned out to be 1.4 ± 0.14.
Consider `C=CCc1ccccc1OCC(O)CNC(C)C.Cl` (stereo not drawn), for which the IRF reporter came out at 1.16 ± 0.24.
Regarding `COc1ccc(OC)c(S(=O)(=O)NCC2CC(=O)N(c3ccc(Cl)cc3)C2)c1` (stereo not drawn), the IRF reporter was determined as 1.27 ± 0.23.
Take `O=[N+]([O-])c1ccc(C=CC=Nc2ccc(-c3nc4ccccc4s3)c(O)c2)cc1`: the IRF reporter worked out at 0.973 ± 0.082.
As for `c1ccc2nc3c(cc(N4CCOCC4)c4ccccc43)nc2c1`, the IRF reporter came to 1.34 ± 0.2.
For the compound `O=C(Cn1c(C(F)(F)F)nc2ccccc21)c1ccc(OC(F)F)cc1`, the IRF reporter amounted to 1.3 ± 0.15.
Take `CCN(CC)CCOCCOC(=O)C1(c2ccccc2)CCCC1` [Prestw-387]: the IRF reporter was 1.03 ± 0.12.
In the case of `COCCNc1nc(SCC(=O)Nc2cccc(C(F)(F)F)c2)nc2ccccc12`, the IRF reporter came out at 1.29 ± 0.28.
As to `CC1(C)CC(=O)C2=C(C1)OC(N)=C(C#N)C21C(=O)Nc2ccc(Br)cc21` (stereo not drawn), the IRF reporter amounted to 1.18 ± 0.1.
As for `O=c1c2ccccc2n(Cc2nc(-c3ccc(F)c(F)c3)no2)c(=O)n1C1CC1`, the IRF reporter turned out to be 1.04 ± 0.074.
Same read-out and setting: with `C[C@H](Oc1cc(-c2cnn(C3CCNCC3)c2)cnc1N)c1c(Cl)ccc(F)c1Cl` the figure was 1.1 ± 0.23; with `COc1ccc(Cl)cc1C(=O)NCCc1ccc(S(=O)(=O)NC(=O)NC2CCCCC2)cc1`, 1.36 ± 0.099; with `CS(=O)(=O)NCc1cccc(Oc2ccc(F)cc2)c1`, 0.992 ± 0.061.
Take `COc1cccc(-n2c(SCc3ccc(F)cc3)nc3c([nH]c4ccccc43)c2=O)c1`: the IRF reporter was found to be 1.33 ± 0.15.
In the case of `CCCCSc1nnc2c(n1)OC(c1cccc(O)c1)Nc1ccc(Br)cc1-2` (stereo not drawn), the IRF reporter stood at 0.931 ± 0.065.
On to `Cl.Cl.Cn1cc(CNCC2CCN(c3ncc(C(=O)NO)cn3)CC2)c2ccccc21`, for which the IRF reporter was 0.396 ± 0.025.
In the case of `O=C(NCCCCNC(=O)c1cncc(Br)c1)c1cncc(Br)c1`, the IRF reporter was 1.37 ± 0.093.
Same read-out and setting: with `COC(=O)C1=CN(CC2CCCO2)C=C(C(=O)OC)C1c1cccc(F)c1` (stereo not drawn) the figure was 1.21 ± 0.19; with `COc1ccc(OC)c2sc(NC(=O)C(C)C)nc12`, 0.885 ± 0.11; with `CCOC(=O)CC(C(=O)OCC)P(=O)(c1ccccc1)c1ccccc1` (stereo not drawn), 1.17 ± 0.095.
Regarding `CC1CC(=O)C2=C(C1)OC(N)=C(C#N)C2c1ccc(Cl)cc1` (stereo not drawn), the IRF reporter stood at 1 ± 0.07.
As to `CC(=O)OC(OC(C)=O)c1ccc([N+](=O)[O-])cc1`, the IRF reporter was found to be 1.09 ± 0.1.

The assay is the same for the next values; noted with them: modulator concentration 10 µM; agonist: MPLA […].
For `CCCOc1ccc(C=CC(=O)Nc2ccc(S(=O)(=O)Nc3ncccn3)cc2)cc1OC`, the IRF reporter was found to be 1.11 ± 0.23.
Take `CN(C)C1C(O)=C(C(N)=O)C(=O)C2(O)C(O)=C3C(=O)c4c(O)cccc4C(C)(O)C3CC12.Cl` (stereo not drawn): the IRF reporter was determined as 0.921 ± 0.072.
For `O=c1oc2cc(O)ccc2c2ccccc12`, the IRF reporter was 1.28 ± 0.17.
For the compound `CC(C)Oc1cccc(C(=O)NC(=S)N2CCN(c3ccc([N+](=O)[O-])cc3)CC2)c1`, the IRF reporter turned out to be 1.34 ± 0.15.
Same read-out and setting: with `O=c1[nH]nc(Br)c(=O)[nH]1` the figure was 1.02 ± 0.086; with `NC(CO)(CO)CO.O=C(c1ccccc1)c1ccc2n1CCC2C(=O)O` (stereo not drawn), 1.15 ± 0.19; with `O=C(NCCN1CCN(c2ccc(F)cc2)CC1)c1ccno1`, 0.929 ± 0.14.
The same measure, in the same setting: with `N[C@H](Cc1ccccc1)C(=O)O` the figure was 1.11 ± 0.14; with `O=c1[nH]c(NN=Cc2c3ccccc3cc3ccccc23)nc2ccccc12`, 1.23 ± 0.19; with `Clc1ccc(Nc2nc3nonc3nc2NC2C3CC4CC(C3)CC2C4)cc1` (stereo not drawn), 1.15 ± 0.16.
Regarding `CCN(CC)CCOC(=O)C(c1ccccc1)C1CCCCC1.Cl` (stereo not drawn), the IRF reporter came to 1.52 ± 0.18.
As to `CCOC(C#CCN(CC)CC)(c1ccccc1)c1ccccc1.Cl`, the IRF reporter was determined as 1.62 ± 0.4.
Take `CCC(=O)c1c(O)cc(O)cc1O`: the IRF reporter came to 0.84 ± 0.071.
On the same count and under the same terms, with `C[C@@H]1CCN(C(=O)CC#N)C[C@@H]1N(C)c1ncnc2[nH]ccc12.O=C(O)CC(O)(CC(=O)O)C(=O)O` the figure was 0.507 ± 0.1; with `Nc1ccc(O)c(C(=O)O)c1`, 1.03 ± 0.13; with `COc1cc(C2CC3CC2C(C)C3(C)C)ccc1O` (stereo not drawn), 1.34 ± 0.22.
Take `CCOc1ccc2nc(SC(c3ccccc3)c3ccccc3)sc2c1`: the IRF reporter worked out at 1.04 ± 0.31.
Consider `COc1c(C)cnc(Cn2cccc(-c3nc(C)no3)c2=O)c1C`, for which the IRF reporter came out at 1.1 ± 0.22.
As to `COc1ccc(C=C(NC(=O)c2ccccc2)C(=O)NCCC(=O)OCc2ccccc2)cc1`, the IRF reporter was determined as 1.11 ± 0.22.
The same measure, in the same setting: with `C=CCc1ccccc1OCC(O)CNC(C)C.Cl` (stereo not drawn) the figure was 1.07 ± 0.14; with `COc1ccc(OC)c(S(=O)(=O)NCC2CC(=O)N(c3ccc(Cl)cc3)C2)c1` (stereo not drawn), 1.21 ± 0.35.
Still for that read-out and setting: with `O=[N+]([O-])c1ccc(C=CC=Nc2ccc(-c3nc4ccccc4s3)c(O)c2)cc1` the figure was 0.946 ± 0.079.
Regarding `c1ccc2nc3c(cc(N4CCOCC4)c4ccccc43)nc2c1`, the IRF reporter stood at 1.08 ± 0.2.
Still for that read-out and setting: with `O=C(Cn1c(C(F)(F)F)nc2ccccc21)c1ccc(OC(F)F)cc1` the figure was 1.02 ± 0.072; with `CCN(CC)CCOCCOC(=O)C1(c2ccccc2)CCCC1` [Prestw-387], 1.11 ± 0.19.
With `COCCNc1nc(SCC(=O)Nc2cccc(C(F)(F)F)c2)nc2ccccc12`, the IRF reporter came to 1.42 ± 0.46.
As for `CC1(C)CC(=O)C2=C(C1)OC(N)=C(C#N)C21C(=O)Nc2ccc(Br)cc21` (stereo not drawn), the IRF reporter stood at 1.03 ± 0.096.
As to `O=c1c2ccccc2n(Cc2nc(-c3ccc(F)c(F)c3)no2)c(=O)n1C1CC1`, the IRF reporter stood at 1.07 ± 0.15.
As for `C[C@H](Oc1cc(-c2cnn(C3CCNCC3)c2)cnc1N)c1c(Cl)ccc(F)c1Cl`, the IRF reporter worked out at 1.17 ± 0.38.
Take `COc1ccc(Cl)cc1C(=O)NCCc1ccc(S(=O)(=O)NC(=O)NC2CCCCC2)cc1`: the IRF reporter is 1.44 ± 0.15.
The same measure, in the same setting: with `CS(=O)(=O)NCc1cccc(Oc2ccc(F)cc2)c1` the figure was 1.03 ± 0.1; with `COc1cccc(-n2c(SCc3ccc(F)cc3)nc3c([nH]c4ccccc43)c2=O)c1`, 0.902 ± 0.13.
Turning to `CCCCSc1nnc2c(n1)OC(c1cccc(O)c1)Nc1ccc(Br)cc1-2` (stereo not drawn), the IRF reporter turned out to be 0.866 ± 0.075.
The same measure, in the same setting: with `Cl.Cl.Cn1cc(CNCC2CCN(c3ncc(C(=O)NO)cn3)CC2)c2ccccc21` the figure was 0.692 ± 0.054.
Take `O=C(NCCCCNC(=O)c1cncc(Br)c1)c1cncc(Br)c1`: the IRF reporter worked out at 1.16 ± 0.24.
Consider `COC(=O)C1=CN(CC2CCCO2)C=C(C(=O)OC)C1c1cccc(F)c1` (stereo not drawn), for which the IRF reporter worked out at 1.18 ± 0.16.
As to `COc1ccc(OC)c2sc(NC(=O)C(C)C)nc12`, the IRF reporter was 0.828 ± 0.14.
For the compound `CCOC(=O)CC(C(=O)OCC)P(=O)(c1ccccc1)c1ccccc1` (stereo not drawn), the IRF reporter stood at 1.15 ± 0.23.
On the same count and under the same terms, with `CC1CC(=O)C2=C(C1)OC(N)=C(C#N)C2c1ccc(Cl)cc1` (stereo not drawn) the figure was 0.909 ± 0.13; with `CC(=O)OC(OC(C)=O)c1ccc([N+](=O)[O-])cc1`, 1.09 ± 0.17.
